High-throughput results as filed in PubChem BioAssay.
This is a sample that favours compounds with a hit; in the whole collection about 5.9% have one here.
GLP-1R agonist: activates the human GLP-1 receptor. P43220. HEK293 GLP-1R CRE-luciferase, luminescence, 4-6 h; cells express a hypersensitive GLP-1R form. Potency, µM (series often up to 45.6 µM), without a hit: at the highest dose activation, most hits filed as activators. 380,000 tested, 0.007% active. AID 624172; note: % of control where 0% means no effect
GLP-1R inv ag: inverse agonists of human GLP-1 receptor. AID 624417. HEK293 GLP-1R CRE-luciferase, luminescence, 24 h; GLP-1R form is constitutively active. Potency, µM (titrated, usually from 38.3 µM), inactives show at the top dose activity change, negative = inhibition, usual class: inhibitors. 410,000 tested, 1.6% active. P43220; note: % is set by controls: 0 for no effect and ±100 for the full control effect; nearly all actives have a fitted effect of over 55% in size
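Assay principle: reduced luminescence from a cAMP-responsive reporter in HEK293 cells co-expressing a constitutively active GLP-1R. Conditions: 24 hr compound incubation, 37 deg C, 5% CO2.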
HEK293 tox: cytotoxicity counter-screen for GLP-1 receptor inverse agonists. HEK293 cAMP-luciferase reporter cells, luminescence, 24 h. Potency, µM (titrated, usually from 38.3 µM), inactives show top-dose activity change, negative = inhibition, usual class: inhibitors. 410,000 tested, 0.13% active. AID 624418;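 note: loss of luciferase light is scored as toxicity; % is set by controls: 0 for no effect and ±100 for the full control effect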
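Compound-treated cells are incubated 24 hr at 37 deg C under 5% CO2 after a 12 hour attachment period, then luciferase detection reagent is added and luminescence is measured following 12 min at room temperature; lowered signal indicates toxicity.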
VP16 counter: inhibits Gal4-VP16 luciferase reporter, ROR gamma counter-screen | 310,000 tested, 3.5% active | Drosophila S2 Gal4-VP16 UAS-luciferase, luminescence, 20 h | Potency, µM (highest dose often 53.6 µM), for the others: at the top dose activity, negative = inhibition, most hits filed as inhibitors;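 note: Gal4-VP16 expression switched on by copper sulfate through the metallothionein promoter; % is set by controls: 0 for no effect and ±100 for the full control effect; nearly all actives have a fitted effect of over 50% in size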
RORg inh: ROR gamma (mouse) transcription inhibition | P51450 | Drosophila S2 Gal4-RORgamma UAS-luciferase reporter, 20 h | Potency, µM (series often up to 53.6 µM), for inactives: at the top dose activity change, negative = inhibition, most hits filed as inhibitors | 310,000 tested, 5.4% active; note: % is set by controls: 0 for no effect and ±100 for the full control effect; nearly all actives have a fitted effect of over 60% in size
Target sequence (P51450 whole entry, looked up, the tested form may be a part): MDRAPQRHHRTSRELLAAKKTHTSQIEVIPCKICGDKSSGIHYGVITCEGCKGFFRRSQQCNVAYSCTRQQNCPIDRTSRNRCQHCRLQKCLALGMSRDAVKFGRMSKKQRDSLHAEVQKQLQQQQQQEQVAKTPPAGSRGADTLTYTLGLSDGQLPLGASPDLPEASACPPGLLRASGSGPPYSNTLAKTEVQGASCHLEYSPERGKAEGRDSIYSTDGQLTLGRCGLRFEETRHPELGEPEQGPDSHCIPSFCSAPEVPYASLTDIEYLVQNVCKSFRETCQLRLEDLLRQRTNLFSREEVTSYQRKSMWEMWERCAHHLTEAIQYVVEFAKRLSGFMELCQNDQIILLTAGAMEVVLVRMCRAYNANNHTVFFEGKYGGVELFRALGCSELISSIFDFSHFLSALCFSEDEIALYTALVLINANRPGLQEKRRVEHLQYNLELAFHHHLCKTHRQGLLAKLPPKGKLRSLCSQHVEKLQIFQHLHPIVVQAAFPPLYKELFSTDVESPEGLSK
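Stably transfected Drosophila Schneider cells are the test system, with ROR gamma fused to Gal4 and luciferase under UAS control; luminescence is read after 20 hr of 700 uM copper sulfate induction at ambient temperature.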
An asterisk follows results filed as active; u = inconclusive; x = no result given; [ ] = dose if it differs, or a comment. Calls come from the whole dose curve; as a rule, active = well fitted curve in the direction sought with a large enough effect; inconclusive = small, poorly fitted or top-dose-only effect, or another doubt; inactive = no such curve, though single readings can be large; an effect the other way counts as inactive or inconclusive. Potency is the fitted concentration of half-maximal effect.

SMILES	GLP-1R agonist	GLP-1R inv ag	HEK293 tox	VP16 counter	RORg inh
C=CCOc1c(Br)cc(/C=N/NC(=O)Cc2ccc(C(F)(F)F)cc2[N+](=O)[O-])cc1OC	4%	2%	6%	18µM*	u
Nc1cccc(-c2nc3ncccc3o2)c1	3%	17%	-2%	-2%	u
CCOC(=O)N1CCC(N(CCN(C)C)C(=S)Nc2cccc(OC)c2)CC1	-3%	2%	4%	0%	u
Clc1ccc(CN2C3=NCCCN3c3ccccc32)cc1Cl	3%	11µM*	-24%	3%	-12%
CCC(CC)C(=O)NCc1nc2cccnc2n1Cc1ccc(F)cc1	x	3%	26%	x	x
COc1ccc(-c2nc(C(=O)NCC3CCCO3)cc3c2[nH]c2ccccc23)cc1 (configuration not stated)	-5%	10µM*	u	-15%	u
CCN=c1scc(-c2ccc(F)cc2)n1/N=C/c1ccccn1	19%	u	17%	2%	18µM*
COC(=O)CSc1nnc(-c2sc3ccccc3c2Cl)o1	11%	7%	5%	20µM*	u
S=C=Nc1cccc(NC(=S)NCCCCNC(=S)Nc2cccc(N=C=S)c2)c1	x	x	x	-12%	10%
Cc1ccc(/C=N/n2c(COc3ccccc3)n[nH]c2=S)cc1	-4%	-9%	-26%	u	3.2µM*
CCOc1ccc(-n2nc3ccc(NC(=O)c4ccc5c(c4)OCCO5)cc3n2)cc1	0%	-6%	23%	11µM*	10µM*
CC(S(=O)(=O)c1ccccc1)S(=O)(=O)c1ccccc1	8%	-12%	8%	x	x
CSCC[C@H](NC(=O)[C@H](CO)NC(=O)[C@H](Cc1ccc(O)cc1)NC(=O)[C@@H](N)CO)C(=O)N[C@@H](CCC(=O)O)C(=O)N[C@@H](Cc1cnc[nH]1)C(=O)N[C@@H](Cc1ccccc1)C(=O)N[C@@H](CCCNC(=N)N)C(=O)N[C@@H](Cc1c[nH]c2ccccc12)C(=O)NCC(=O)N[C@@H](CCCCN)C(=O)N1CCC[C@H]1C(=O)N[C@H](C(=O)NCC(=O)N[C@@H](CCCCN)C(=O)N[C@@H](CCCCN)C(=O)N[C@@H](CCCNC(=N)N)C(=O)N[C@@H](CCCNC(=N)N)C(=O)N1CCC[C@H]1C(=O)N[C@H](C(=O)N[C@@H](CCCCN)C(=O)N[C@H](C(=O)N[C@@H](Cc1ccc(O)cc1)C(=O)N1CCC[C@H]1C(=O)O)C(C)C)C(C)C)C(C)C	x	x	x	7%	10%
CN1/C(=C\C(=O)COC(=O)Cn2nnc(-c3ccccc3)n2)C(C)(C)c2ccccc21	-11%	-22%	1%	28µM*	32%
CCc1ccc(Nc2cc(C(=O)NCCCN(C)c3ccccc3)c3ccccc3n2)cc1	x	4%	23%	x	x
CCc1nc(SCC(=O)Nc2nnc(CC)s2)c2c(=O)n(C)c(=O)n(C)c2n1	0%	-2%	-9%	u	36%
Oc1c(Br)cc(Br)c2cccnc12	-2%	u	-1%	-72%	0.28µM*
OC(COc1ccc2c(c1)OCO2)CN1CCCCC1 (configuration not stated)	-3%	19%	-11%	-9%	1%
COC(=O)[C@H]1O[C@@H](c2cc(OC)c(C)c(OC)c2OCc2ccccc2)[C@H](C)[C@H]2O[C@@]12C	x	x	x	-6%	6%
COC(Cc1n[nH]c(=S)n1-c1ccc(Cl)cc1)OC	-1%	0%	-7%	-6%	u
O=C1CN(C(=S)NC(=O)c2ccc(-c3ccccc3)cc2)CCN1	8%	8%	0%	10µM*	1.8µM*
Fc1ccccc1CNC(=S)NC1CCCCC1	6%	u	-12%	7.9µM*	5µM*
CCN(CC)C(=O)c1ccc2c(=O)n(Cc3ccc4c(c3)OCO4)c(=S)[nH]c2c1	-4%	u	-7%	u	11µM*
O=C1c2ccccc2CC[C@H]1CNCCc1ccc(O)cc1	x	x	x	11µM*	14µM*
O=C(NCC(c1ccco1)S(=O)(=O)c1cccs1)c1c(F)cccc1F (configuration not stated)	x	5%	2%	x	x
COc1cc(/C=N\NC(C)=O)ccc1OC/C=C/c1ccccc1	2%	u	-32%	0.45µM*	u
Cc1ccc(-c2nc(-c3cc4cccc(OCc5cccc(F)c5)c4oc3=O)no2)cc1	1%	12%	2%	x	x
CNC(=O)c1[nH]nc2c1CCc1cc(OC)ccc1-2	17%	137%	11%	6%	4%
CN1CCN(C(CNC(=O)C(=O)Nc2cccc(Cl)c2)c2ccc3c(c2)OCO3)CC1 (configuration not stated)	x	3%	-22%	x	x
